# Rows were chosen to be rich in hits. Some 4.1% of all compounds tested hit in one or more screens of this group.
# hgDAF12 agonist: hgDAF-12 agonism, primary luciferase screen. hit rate 1.8% among 370,000. activation, % at 6.8 µM. AID 687014. HEK293 GAL4-hgDAF12 UAS-luciferase reporter, agonist luminescence; normalized to butyrate control;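 active means activation above a cutoff set at the mean of all screened compounds plus 3 SD, cut at about 10% in these data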;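 further: 0% = DMSO wells and 100% = sodium butyrate wells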
# DAX1 inh-1: inhibits human nuclear receptor DAX1; inhibition, % at 6.75 µM; HEK293 Gal4-DAX1 luciferase reporter, luminescence; P51843; hit rate 0.99% among 340,000;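 active means inhibition above the mean over all tested compounds plus 3 SD, cut at about 4.2% in these data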;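 further: 0% = DAX1-transfected cells with DMSO and 100% = empty-vector control cells with DMSO; inhibition shows as a rise in luminescence from relieved DAX1 repression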
# DAX1 inh-2: inhibitors of DAX1 repression of SF-1 activated StAR promoter. HEK293T StAR-luciferase reporter, SF-1/DAX-1 repression relief. inhibition, % at 6.8 µM. hit rate 1.1% among 370,000;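 active means inhibition above the mean over all tested compounds plus 3 SD, cut at about 3.6% in these data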;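 further: 0% = DAX-1 cells with DMSO and 100% = cells lacking DAX-1 with DMSO; higher inhibition means more luminescence from relief of DAX-1 repression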
# hcDAF-12 act: activates DAF-12 receptor from parasite H. contortus; HEK293 hcDAF-12 lit1-tk-luc reporter, luminescence; 0% DMSO, 100% Δ7-dafachronic acid; activation, % at 6.8 µM; hit rate 1.4% among 370,000; AID 652067;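 active means activation above the mean of all tested compounds plus 3 SD, cut at about 5.5% in these data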;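 further: 100% = response to 3 µM Δ7-dafachronic acid high control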
# ssDAF-12 act: activates DAF-12 receptor from parasite S. stercoralis; HEK293 ssDAF-12/GRIP1 lit1-tk-luc reporter, luminescence; % of 3 µM dafachronic acid response; activation, % at 6.8 µM; hit rate 1% among 370,000; AID 652126;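 active means activation above the mean over all tested compounds plus 3 SD, cut at about 0.9% in these data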;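 further: 0% = DMSO-only wells and 100% = 3 µM delta7-dafachronic acid wells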
# DAX1 inh confirm: NR0B1 (human) inhibition, confirmation. hit rate 87% among 2,400. shares compounds with DAX1 inh-2. HEK293T StAR-promoter luciferase reporter, SF-1/DAX-1 repression. inhibition, % at 6.8 µM;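 active means inhibition above the average of every tested compound plus 3 SD, cut at about 3.8% in these data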;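 further: 0% = DAX-1 cells with DMSO and 100% = no DAX-1 control cells with DMSO; active compounds raise luminescence by relieving repression of the StAR reporter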
# Target sequence (P51843 whole entry, looked up): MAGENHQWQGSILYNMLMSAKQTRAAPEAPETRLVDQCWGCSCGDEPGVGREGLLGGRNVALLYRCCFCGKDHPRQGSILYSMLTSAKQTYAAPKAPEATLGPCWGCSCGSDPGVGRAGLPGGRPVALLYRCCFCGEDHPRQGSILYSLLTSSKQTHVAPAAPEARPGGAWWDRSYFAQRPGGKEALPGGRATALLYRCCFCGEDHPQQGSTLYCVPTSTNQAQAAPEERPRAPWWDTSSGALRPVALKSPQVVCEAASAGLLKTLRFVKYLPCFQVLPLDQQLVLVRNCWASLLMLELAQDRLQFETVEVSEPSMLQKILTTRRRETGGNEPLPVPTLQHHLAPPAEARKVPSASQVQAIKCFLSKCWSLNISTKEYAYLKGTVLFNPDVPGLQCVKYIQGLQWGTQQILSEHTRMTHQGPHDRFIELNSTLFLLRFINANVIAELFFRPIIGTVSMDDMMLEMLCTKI
# SF1 mutant ctr: nonselective inhibitor or artifact in SF-1 mutant DAX1 counter-screen | shares compounds with DAX1 inh-2 | HEK293 StAR-luciferase, SF-1 AF2 mutant, luminescence | inhibition, % at 6.8 µM | hit rate 78% among 2,400 | AID 652136;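 active means inhibition above the mean of all tested compounds plus 3 SD, cut at about 3% in these data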;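 further: 0% = DAX-1 transfected cells with DMSO and 100% = cells without DAX-1 with DMSO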
# * = called active by the depositor; · = no result shown.
SMILES,hgDAF12 agonist,DAX1 inh-1,DAX1 inh-2,hcDAF-12 act,ssDAF-12 act,DAX1 inh confirm,SF1 mutant ctr
C[C@H]1[C@@H](OC(=O)Nc2ccc(Cl)cc2)CC[C@@]23CCCN2C(=O)CCC[C@@H]13,0,·,·,-2,-1,·,·
O=C(CCS(=O)(=O)c1ccccc1)N1CCN(c2ccccc2F)CC1,13*,2,7.0*,3,0,7.6*,3.1*
O=C(C[n+]1ccc(C(=O)c2ccccc2)cc1)Nc1ccc(C(F)(F)F)cc1,3,0,-1,1,0,·,·
COCCCNC(=O)c1ccc(Cn2c(=O)c3ccccc3n(Cc3ccc(Br)cc3)c2=O)cc1,3,·,-1,0,-1,·,·
O=C(c1ccc(-c2ccccc2Cl)o1)N1CCC1,8,1,5.1*,1,0,5.7*,4.3*
CC(=Nc1ccccc1)C1=C(O)C(Cc2ccccc2)NC1=O (centres undefined),4,2,8.2*,4,1,31*,-5
Cc1cc(C(=O)COC(=O)C2=COCCO2)c(C)n1-c1ccc2c(c1)OCO2,5,-1,-1,1,-1,·,·
COC(=O)C1=C(C)N(Cc2cccc(C(F)(F)F)c2)C(=NCc2cc(OC)c(OC)c(OC)c2)NC1c1ccc(F)cc1 (centres undefined),0,·,0,3,0,·,·
O=c1cccc(-c2ccc3ccccc3c2)o1,7,·,6.6*,0,-1,5.0*,3.1*
CCC(=O)Nc1sc(C(=O)Nc2ccccc2OC)c(C)c1C(=O)OC,2,0,0,2,0,·,·
CC[C@@]1(C(=O)OC)N[C@H](CN(C)C(=O)Nc2ccc(C(F)(F)F)cc2)[C@@H]2C(=O)N(Cc3ccccc3)C(=O)[C@@H]21,2,-1,5.3*,0,2.5*,1,1
O=C(Nc1cccc(F)c1)OCCCN1CCC2(CCC(c3ccccc3)CC2)C1 (centres undefined),1,·,0,-1,-1,·,·
Cn1c(N)c(C(=O)Nc2ccccc2)c(=O)[nH]c1=O,-1,·,1,-2,-1,·,·
COC(=O)CSc1nnc(NC(=O)c2ccc3c(c2)OCO3)s1,7,0,4.7*,3,0,8.7*,3.5*
ClCc1cc2ccccc2nc1Cl,2,-1,0,3,-1,·,·
O=C(CCS(=O)(=O)c1ccccc1)N(CCCN1CCOCC1)c1nc2ccc(F)cc2s1,9,0,6.7*,1,-1,5.5*,2
CC(C)(C)C1=CC(=Nc2ccccc2N)C=C(C(C)(C)C)C1=O,13*,0,4.6*,5,2.9*,-1,0
C=CCN(Cc1ccc(OC)cc1OC)C(C#CCCCC)c1ccccc1 (centres undefined),3,·,·,0,-1,·,·
O=C(O)CCc1c(C(=O)O)[nH]c2ccccc12,-2,-1,0,0,-1,·,·
CCOc1cc(C(=O)NN=C2CCCC2)cc(OCC)c1OCC,-4,0,6.9*,0,0,1,-2
COc1cccc(/C=C/C(=O)NNC(=O)c2ccco2)c1OC,10,1,4.9*,4,0,9.1*,6.5*
Cc1n[nH]c(C)c1S(=O)(=O)NCCc1c[nH]c2ccccc12,-2,·,0,1,-1,·,·
CSc1ccc(/C=C/C(=O)NC(=O)c2ccccc2O)cc1,13*,1,4.9*,4,0,8.8*,5.8*
COC(=O)c1ccc(NC(=O)c2ccccc2C(=O)Nc2ccc(C(=O)OC)cc2)cc1,-1,2,0,-3,-2,·,·
CN1C(=O)c2cc(NC(=O)Nc3ccccc3)ccc2OC[C@H]2O[C@@H](CC(=O)N[C@H]3CCN(Cc4ccccc4)C3)CC[C@@H]21,-4,·,0,1,-1,·,·
SMILES,hgDAF12 agonist,DAX1 inh-1,DAX1 inh-2,hcDAF-12 act,ssDAF-12 act,DAX1 inh confirm,SF1 mutant ctr
Cc1ccc(S(=O)(=O)CCC(=O)Nc2ccc3nc(C)sc3c2)cc1,1,1,0,-1,-2,·,·
COc1ccc(S[C@]2(C(=O)N(C)C)CC(=O)N(C(=O)Nc3ccc(C)c(Cl)c3)[C@@H]2c2ccc(OC)cc2)cc1,1,·,-1,-2,0,·,·
CCN(C[C@H]1N[C@@](C)(C(=O)OC)[C@H]2C(=O)N(Cc3ccccc3)C(=O)[C@@H]12)C(=O)COC,1,0,5.9*,1,0,0,0
O=C(c1ccc2c(Cl)c3c(nc2c1)CCCC3)N1CCC(N2CCCCC2)CC1,9,1,9.0*,-1,-1,7.0*,6.1*
Cc1csc(NC(=O)c2cc(C)on2)n1,6,1,7.0*,0,0,6.8*,5.9*
COC(=O)[C@H](C(C)C)N(Cc1cn(Cc2ccccc2)nn1)S(=O)(=O)c1ccccc1Br,-1,·,0,-1,-1,·,·
O=C(Nc1ccc([N+](=O)[O-])cc1)Nc1ccon1,-5,1,0,0,0,·,·
O=C(NCc1ccco1)C1CCCN(S(=O)(=O)c2ccccc2F)C1 (centres undefined),-1,·,0,-3,-1,·,·
CCc1nnc(NS(=O)(=O)c2ccc(NC(=O)c3cccc(Br)c3)cc2)s1,0,0,4.5*,2,0,1,0
CCOC(=O)Cc1c(C)c2c(C)[nH]nc2oc1=O,2,-1,5.4*,-1,-1,-1,0
O=C(NCCc1ccc(F)cc1)NC12CC3CC(CC(C3)C1)C2,9,1,8.3*,5,0,10*,7.6*
COC(=O)[C@H]1C[C@@]2(N3CCCC3)c3ccccc3N(C(=O)OC(C)(C)C)[C@H]2N1C(=O)OC(C)(C)C,0,·,0,-2,-1,·,·
CC/C(=N/Nc1ccccc1)c1cnnc(-c2ccccc2)n1,2,0,1,1,-1,·,·
COC(=O)[C@H](C(C)C)N(CCc1cn(Cc2ccc(C)cc2)nn1)S(=O)(=O)c1ccc(F)cc1Br,2,·,0,4,-2,·,·
O=C(OCC#CCSc1nnc(-c2ccccc2F)o1)c1ccc(F)cc1,2,·,·,2,-1,·,·
O=C(Nc1ccc(Br)cc1Cl)c1ccc2c(=O)n3c(nc2c1)CCC3,10,1,5.1*,0,-1,5.2*,2.9*
Cc1cc(OCc2cc(C(=O)N3CCCCCC3)no2)cc(C)c1Cl,8,1,5.5*,4,1,7.1*,4.1*
c1ccn2c(SCc3ccc4c(c3)OCCO4)nnc2c1,4,2,4.5*,3,-1,5.3*,3.5*
Cc1cnc(NC(=O)c2ccc3ncsc3c2)s1,13*,2,13*,5,0,15*,6.7*
